# The list is not random: actives were taken first. Their share in the collection is about 11%.
# hNpr1 antagonist – blocks ANP-stimulated signaling of human Npr1 receptor. 76,000 compounds, 1.6% hits. AID 1347048. HEK293 hNpr1 GloSensor cGMP, ANP-stimulated luminescence. P16066. Potency, µM (top dose mostly 46.3 µM), inactives show at the highest dose activity change, negative = inhibition, hits mostly inhibitors; calls by dose curve; also: % is scaled to controls: 0 for no effect and ±100 for the full control effect; nearly all actives have a fitted effect of over 60% in size
#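 HEK293 cells stably expressing human Npr1 and cGMP GloSensor pGS-40F, loaded 2 h with 2% GloSensor reagent, given compound 30 min at room temperature. Luminescence read before and 20 min after 0.1 nM hNppA.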
# HEK cytotox – cytotoxic compounds in HEK 293 cells | Potency, µM (series often up to 115 µM), without a hit: at the highest dose activity change, negative = cytotoxicity, hits mostly inhibitors | HEK 293 viability, ATP luminescence (CellTiter-Glo), 48-72 h | 94,000 compounds, 6.6% hits; also: % is scaled to controls: 0 for no effect and ±100 for the full control effect; nearly all actives have a fitted effect of over 60% in size
#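 Viability of HEK 293 cells, plated at 250 cells/well, was judged by cellular ATP after compound treatment for 48 or 72 hr. Luminescence was imaged 10 min after CellTiter-Glo addition at room temperature.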
# FLuc inh-1 – blocks purified firefly luciferase enzyme activity | P08659 | purified P. pyralis luciferase, luminescence, biochemical | Potency, µM (top dose mostly 115 µM), most hits filed as inhibitors | 76,000 compounds, 2.5% hits | AID 1347043; also: % is scaled to controls: 0 for no effect and ±100 for the full control effect; nearly all actives have a fitted effect of over 65% in size
#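 Luminescence read by CCD imaging after purified firefly luciferase (10nM final) was added to substrate buffer holding 10uM D-luciferin and 10uM ATP, pH 7.5, pre-dosed with compound.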
# NIH3T3 tox – NIH 3T3 cell cytotoxicity. NIH 3T3 viability, CellTiter-Glo ATP luminescence, 48-72 h. Potency, µM (top dose mostly 96.7 µM), for inactives: top-dose activity change, negative = cytotoxicity, usual class: inhibitors. 94,000 compounds, 4.3% hits. AID 1345082; also: % is scaled to controls: 0 for no effect and ±100 for the full control effect; nearly all actives have a fitted effect of over 55% in size
#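 NIH 3T3 cells at 400 cells/well received 23 nL of compound by pintool and were incubated 48 or 72 h at 37 °C. Viability was read as ATP-coupled CellTiter-Glo luminescence.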
# FLuc SDR -ATP – binders stabilizing firefly luciferase, without ATP | AID 1963318 | shares compounds with FLuc inh-1 | 1,300 compounds, 7.8% hits | Purified FLuc-C-HiBiT, Nano-Glo HiBiT luminescence, no ATP | Potency, µM (series often up to 32.7 µM), inactives show at the top dose activation (signal gain), usual class: activators; also: nearly all actives have a fitted effect of over 55% in size
# FLuc SDR ATP – stabilizes firefly luciferase with ATP present; purified FLuc-C-HiBiT + ATP, HiBiT complementation luminescence; 1,300 compounds, 8.7% hits; Potency, µM (highest dose often 32.7 µM), for the others: at the highest dose activation (gain of signal), most hits filed as activators; shares compounds with FLuc inh-1; AID 1963319;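 also: signal reports ligand binding via conformational change of the enzyme rather than luciferase catalysis; % of control where 0% means no effect; nearly all actives have a fitted effect of over 55% in size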
# FLuc inh-2 – inhibitors of firefly luciferase enzymatic activity | shares compounds with FLuc inh-1 | purified FLuc-C-HiBiT enzyme, luciferin luminescence | Potency, µM (top dose mostly 32.7 µM), without a hit: at the top dose activity change, negative = inhibition, usual class: inhibitors | 1,300 compounds, 42% hits; also: % is scaled to controls: 0 for no effect and ±100 for the full control effect; nearly all actives have a fitted effect of over 70% in size
# * hit, by the source's call; i = inactive; ? = inconclusive; . = no result shown; [ ] = dose if it differs, or a comment. Unless noted, calls follow the shape of the dose curve; as a rule, active = well fitted curve in the direction sought with a large enough effect; inconclusive = small, poorly fitted or top-dose-only effect, or another doubt; inactive = no such curve, though single readings can be large; an effect the other way counts as inactive or inconclusive. Potency is read from the fitted curve at half-maximal effect.
SMILES,hNpr1 antagonist,HEK cytotox,FLuc inh-1,NIH3T3 tox,FLuc SDR -ATP,FLuc SDR ATP,FLuc inh-2
CC(=O)N1CCn2c(nnc2C2CCCN2Cc2scnc2C)C1 (stereo not given),.,i,.,i,.,.,.
CCCc1ccc2oc(C(=O)NCCc3nncn3CC)c(C)c2c1,-15.5%,?,3.55µM*,?,13.4%,15.2%,?
Cc1ccccc1CNC(=O)c1ccc(CN2C(=O)NC3(CCOCC3)C2=O)cc1,-3.0%,-1.9%,i,i,.,.,.
Cc1ccc(-n2nc(C)c([C@H]3C=C[C@@H](OC(=O)Nc4cccc(C(F)(F)F)c4)C3)c2C)cc1Cl,?,31.6µM*,11.2µM*,?,14.0%,12.5%,-9.2%
Cc1ccc(-n2nc(C)c([C@@H]3C=C[C@@H](NC(=O)Nc4ccc(Cl)cc4)C3)c2C)cc1Cl,?,15.8µM*,10µM*,28.2µM*,14.7%,15.6%,?
COc1cccc(NC(=O)N[C@H]2[C@H](O)[C@@H](Oc3ccccc3)[C@@H]3OC[C@H]2O3)c1,7.3%[70.6 µM],-6.6%[172 µM],i,-28.1%[174 µM],.,.,.
Fc1ccc(Nc2ncc(-c3cccnc3)c3c2OCC3)cc1,-18.0%[70.6 µM],-11.2%[172 µM],11.2µM*,?,19.0%[49.3 µM],13.7%[49.3 µM],?
COc1ccccc1NC(=O)N1CCc2cc(OC)c(OC)cc2C1CNC(=O)NC(C)(C)C (stereo not given),3.8%,?,i,4.7%,.,.,.
COc1ccc(-c2noc([C@@H]3C[C@@H](O)CN3Cc3cccs3)n2)cc1,-14.4%[70.6 µM],-22.5%[172 µM],14.1µM*,-36.2%[174 µM],9.6%[49.3 µM],9.0%[49.3 µM],?
CC(=O)N[C@H]1CO[C@H]2[C@@H]1OC[C@@H]2Nc1nccc(-c2cccc(F)c2)n1,?,?,i,-27.8%[174 µM],.,.,.
O=C(C[C@H]1NC(=O)c2ccccc2NC1=O)Nc1nc(-c2cccnc2)cs1,-1.2%,44.7µM*,i,?,.,.,.
CC(=O)N1CCNc2cc(Nc3cccc(N(C)C)c3)ncc2C1,-1.3%[70.6 µM],?,2.82µM*,?,31.4%[49.3 µM],?,16.1µM*
O=C(c1ccccc1F)N1CCN(c2cc(-c3ccc(F)cc3)[nH]n2)CC1,?,?,i,?,.,.,.
COCCC(=O)NC[C@@H]1C=C(C)[C@H](CC(=O)N(C)Cc2cccnc2)C[C@H]1C(C)C,-4.0%[70.6 µM],-15.2%[172 µM],56.2µM*,-0.5%[174 µM],.,.,.
CS(=O)(=O)N1CCCN(Cc2ccc(F)cc2F)CCNC(=O)CC1c1ccccc1 (stereo not given),0.1%,2.9%,i,-18.6%,.,.,.
CC(=O)N[C@@H]1C=C[C@@H](c2c(C)nn(-c3ccc(C(C)(C)C)cc3)c2C)C1,?,?,14.1µM*,50.1µM*,17.2%[49.3 µM],18.0%[49.3 µM],?
CCC(C)NC(=O)Cn1c(C)ccc(NC(=O)Nc2ccc(C)cc2)c1=O (stereo not given),-22.9%,?,2µM*,?,3.13µM*,?,1.24µM*
CNC(C)c1ccc(OC(F)(F)F)cc1 (stereo not given),.,i,.,i,.,.,.
COCCN1C(=O)CCc2cc(NC(=O)c3ccccc3C)ccc21,0.4%,-8.5%,i,-13.3%,.,.,.
CCOc1ccc2nc(N(Cc3cccnc3)C(=O)c3cccs3)sc2c1,.,.,.,.,10.1%,7.5%,-18.7%
NC(=O)[C@@H]1CCCN1C(=O)c1ccc2oc(-c3cccc(F)c3)nc2c1,2.9%,?,11.2µM*,?,17.4%,15.9%,-18.6%
O=C(Nc1ccccc1)c1nc2c(o1)CCN(Cc1ccccc1)CC2,12.6µM*,?,1µM*,?,27.0%[49.3 µM],?,4.53µM*
CC(Cc1cnccn1)Nc1ccc(-c2nc(-c3cccc(Cl)c3)no2)cn1 (stereo not given),?,?,3.55µM*,?,13.6%,15.8%,?
Cc1ncc(CC(=O)NCc2ccc3[nH]c(-c4ccccc4F)c(C)c3c2)c(=O)[nH]1,0.0%,?,12.6µM*,?,17.8%,15.2%,?
O=[N+]([O-])c1cccc(-c2noc([C@@H]3C[C@@H](O)CN3Cc3ccccc3)n2)c1,3.4%[70.6 µM],-19.1%[172 µM],i,-21.5%[138 µM],.,.,.
SMILES,hNpr1 antagonist,HEK cytotox,FLuc inh-1,NIH3T3 tox,FLuc SDR -ATP,FLuc SDR ATP,FLuc inh-2
OCC1CCN(c2ncnc3c2cnn3-c2ccccc2)CC1,.,.,.,.,21.3%,17.4%,?
NC(=O)C1CCN(c2ncnc3c2cnn3-c2ccccc2)CC1,.,.,.,.,14.9%,12.4%,-8.7%
COc1cccc2cc(C(=O)Nc3ccc(C)cc3)c(=O)oc12,.,.,.,.,28.1%,20.5%,?
COc1ccccc1-c1ccc(CN2CCCCC2C(=O)N2CCOCC2)cc1 (stereo not given),.,?,.,-37.6%,.,.,.
CN(Cc1ccccn1)C1CCCc2ccccc21 (stereo not given),29.9%[70.6 µM],-24.4%[172 µM],i,-19.7%[138 µM],.,.,.
CCc1nc2c(c(-c3ccc(Cl)cc3)n1)CN(C(=O)Nc1ccc(Cl)cc1)CC2,-12.4%,?,i,?,.,.,.
C[S+](=O)([O-])c1ccc(-c2nc(C(=O)NCc3ccc4c(c3)OCO4)n3ccccc23)cc1,-0.6%,-13.0%,i,-29.3%,.,.,.
Fc1ccc(-c2cn3cc(Cc4ccccc4)sc3n2)cc1,.,.,.,.,?,?,0.279µM*
O=C(NCCc1ccccc1)C1CCN(C(=O)c2ncn3c2COC(c2ccccc2)C3)CC1 (stereo not given),0.0%,-0.1%,3.16µM*,i,10.6%,?,2.48µM*
COc1ccc(-c2ccc(NC(=O)c3ccc(F)cc3)cc2)nn1,.,1.7%[172 µM],.,3.8%[138 µM],.,.,.
COc1ccc(-c2cc(C(=O)N3CCOC(c4ccc(F)cc4)C3)[nH]n2)cc1 (stereo not given),-26.7%,?,i,?,.,.,.
O=C(NC[C@H]1Cn2cc(-c3ccc4c(c3)OCCCO4)nc2CO1)c1ccc2c(c1)OCO2,-17.1%,?,10µM*,-24.9%,?,?,?
CCNC(=O)N[C@@H]1C=C[C@@H](c2c(C)nn(-c3ccc(C(F)(F)F)cc3)c2C)C1,25.1µM*,22.4µM*,1.58µM*,?,24.5%[49.3 µM],?,14.3µM*
Cc1ccc(C2Cn3nnc(C(=O)N4CCC(C(=O)Nc5ccccc5)CC4)c3CO2)cc1 (stereo not given),-3.2%,12.3%,12.6µM*,4.8%,12.9%,?,?
Cc1ccc(-c2nnc(SCc3ccccc3C#N)o2)cc1,.,.,.,.,16.5%,?,2.21µM*
Cc1noc(C)c1[S+](=O)([O-])N1CCCC(C(=O)N2CCC(c3nc4ccncc4[nH]3)C2)C1 (stereo not given),.,-15.3%,.,-13.3%,.,.,.
COc1ccc(C(=O)N2CCN(C(=O)C3CCCCC3)C[C@@H]2C(=O)N[C@H]2CCCNC2=O)cc1,-0.7%,-0.8%,i,-5.2%,.,.,.
Cc1ccc(-n2nc(C)c([C@H]3C=C[C@@H](O)C3)c2C)cc1Cl,17.8µM*,?,1.12µM*,?,25.1%[49.3 µM],?,12.8µM*
CC(=O)NC1CCN(Cc2cn(-c3ccc(C)cc3)nc2-c2cccc(C)c2)C1 (stereo not given),-0.7%,?,12.6µM*,?,14.7%,9.1%,?
Cc1ccc(C2Cn3nnc(C(=O)N4CCC(C(=O)Nc5ccc(F)cc5)CC4)c3CO2)cc1 (stereo not given),-13.2%,-19.1%,11.2µM*,-7.9%,13.7%,?,?
